# Source: PubChem BioAssay (National Center for Advancing Translational Sciences (NCATS))
# G9a block = qHTS Assay for Inhibitors of Histone Lysine Methyltransferase G9a; G9a H3K9 monomethylation, AlphaScreen, 2 h; Potency, µM (titrated, usually from 102 µM), for inactives: at the highest dose activity, negative = inhibition, hits mostly inhibitors; actives 8.8% (n = 350,000); AID 504332, 2011; further: on the % scale 0 is the no-effect control and ±100 the full control effect; nearly all actives have a fitted effect of over 75% in size
#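 Chemiluminescent proximity detection of H3K9 monomethylation, read after 10 min bead incubation in the dark. Reaction: 20 nM G9a, 500 nM biotin-H3K9 peptide, 20 uM SAM cofactor, 2 h, room temperature, following 15 min enzyme-compound preincubation.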
# GLS inhibitor = qHTS for Inhibitors of Glutaminase (GLS); Glutaminase kidney isoform, mitochondrial (Homo sapiens), O94925; AID 624170, 2012; Potency, µM (highest dose often 45.5 µM), for the others: at the top dose activity change, negative = inhibition, hits mostly inhibitors; actives 0.21% (n = 410,000); GLS enzymatic activity, qHTS titration; further: on the % scale 0 is the no-effect control and ±100 the full control effect
#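 hKGA in 45 mM KH2PO4 pH 8.2, 0.02% Tween-20 with pin-transferred compounds; 1 mM L-glutamine (stock) plus glutamate oxidase/HRP/Amplex Red coupling added. Fluorescence read initially and after 30 min at RT.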
# HP1b binding inh = HTS for Inhibitors of HP1-beta Chromodomain Interactions with Methylated Histone Tails. Chromobox protein homolog 1 (Homo sapiens), P83916. actives 0.56% (n = 390,000). AlphaScreen HP1-beta / biotin-H3K9me3 peptide binding. Potency, µM (top dose mostly 114 µM), inactives show at the top dose activity change, negative = inhibition, most hits filed as inhibitors; further: nearly all actives have a fitted effect of over 70% in size
#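 Compound inhibition of the preformed complex between 50 nM HP1-beta and 50 nM biotinylated H3K9me3 peptide was read by AlphaScreen. Buffer was PBS pH 7.4 with 0.01% Tween-20. Incubations ran 30 min at room temperature, with 10 ug/mL donor/acceptor beads.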
# L3MBTL1 inh = qHTS Assay for the Inhibitors of L3MBTL1; Lethal(3)malignant brain tumor-like protein 1 (Homo sapiens), Q9Y468; Potency, µM (top dose mostly 57.1 µM), inactives show top-dose activity, negative = inhibition, most hits filed as inhibitors; actives 0.66% (n = 230,000); AlphaScreen L3MBTL1–H3K9me1 peptide binding; further: on the % scale 0 is the no-effect control and ±100 the full control effect; nearly all actives have a fitted effect of over 60% in size
# Target sequence (Q9Y468 whole entry, looked up): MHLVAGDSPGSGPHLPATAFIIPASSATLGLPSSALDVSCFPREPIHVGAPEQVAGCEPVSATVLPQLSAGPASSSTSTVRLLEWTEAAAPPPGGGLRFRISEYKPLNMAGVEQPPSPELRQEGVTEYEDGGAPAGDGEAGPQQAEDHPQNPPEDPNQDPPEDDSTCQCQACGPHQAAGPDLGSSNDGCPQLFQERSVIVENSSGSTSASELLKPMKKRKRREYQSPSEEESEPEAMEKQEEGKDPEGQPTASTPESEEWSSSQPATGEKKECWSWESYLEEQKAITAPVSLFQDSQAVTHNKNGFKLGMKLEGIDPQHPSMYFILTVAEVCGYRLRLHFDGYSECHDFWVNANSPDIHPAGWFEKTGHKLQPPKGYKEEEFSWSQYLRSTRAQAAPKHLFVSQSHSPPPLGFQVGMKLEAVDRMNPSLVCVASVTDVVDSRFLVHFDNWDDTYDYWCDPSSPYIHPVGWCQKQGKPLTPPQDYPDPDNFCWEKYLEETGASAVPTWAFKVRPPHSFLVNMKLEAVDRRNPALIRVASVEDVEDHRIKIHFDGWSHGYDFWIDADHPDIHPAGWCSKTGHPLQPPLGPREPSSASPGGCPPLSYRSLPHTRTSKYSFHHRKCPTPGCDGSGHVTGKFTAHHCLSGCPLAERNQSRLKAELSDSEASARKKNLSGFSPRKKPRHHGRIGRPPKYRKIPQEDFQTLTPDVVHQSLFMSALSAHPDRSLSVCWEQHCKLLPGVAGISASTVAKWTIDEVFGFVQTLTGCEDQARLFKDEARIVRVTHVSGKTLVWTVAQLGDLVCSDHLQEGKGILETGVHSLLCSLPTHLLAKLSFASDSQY
#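 L3MBTL1 (50 nM) pre-complexed 30 min with biotinylated H3(1-15)K9me1 peptide (75 nM), then compounds added for 30 min at room temperature; AlphaScreen streptavidin donor/nickel chelate acceptor beads (10 ug/mL final) read after 30 min dark incubation.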
# BAZ2B block = qHTS Assay for Inhibitors of BAZ2B; Bromodomain adjacent to zinc finger domain protein 2B (Homo sapiens), Q9UIF8; AlphaScreen BAZ2B-H3K14Ac peptide displacement; Potency, µM (titrated, usually from 114 µM), for the others: at the top dose activity change, negative = inhibition, hits mostly inhibitors; actives 4.4% (n = 360,000); further: on the % scale 0 is the no-effect control and ±100 the full control effect; nearly all actives have a fitted effect of over 60% in size
#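 Inhibition is scored as reduced AlphaScreen emission. The BAZ2B/b-H3(5-23)K14Ac complex (50 nM each) in PBS pH 7.4, 0.01% Tween-20 meets compound (up to 110 uM) for 30 min at RT before bead addition.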
# JMJD2A Tudor = qHTS Assay for Inhibitors of JMJD2A-Tudor Domain; Lysine-specific demethylase 4A (Homo sapiens), O75164; AlphaScreen JMJD2A-Tudor / H3K4me3 peptide binding; Potency, µM (titrated, usually from 114 µM), without a hit: at the top dose activity change, negative = inhibition, hits mostly inhibitors; actives 4.4% (n = 390,000); AID 504339, 2011; further: on the % scale 0 is the no-effect control and ±100 the full control effect; nearly all actives have a fitted effect of over 50% in size
# Starred values were filed as active, the others as inactive; ? = inconclusive; · = not tested or not shown; [ ] = another dose, or the depositor's remark. A selection: hits, their analogues and other compounds. The true share with any hit is near 10%. The call rests on the fitted dose curve; in most records, active means well fitted curve in the direction sought with a large enough effect; inconclusive means small, poorly fitted or top-dose-only effect, or another doubt; inactive means no such curve, though single readings can be large; an effect the other way counts as inactive or inconclusive. Potency means the concentration at half of the fitted maximal effect.
SMILES,G9a block,GLS inhibitor,HP1b binding inh,L3MBTL1 inh,BAZ2B block,JMJD2A Tudor
CCOc1ccccc1-c1nc(Cn2c(=O)cc(C)c3c(C)nn(-c4ccccc4)c32)c(C)o1,4.5%[59 µM],4.3%,20.1%,·,-18.0%,-10.3%
COc1nc(OC)nc(N2CCC(C(=O)NCc3ccco3)CC2)n1,2.7%[12.7 µM],3.2%,17.1%,0.5%,5.1%,-3.0%
O=C(C1CC(c2ccccc2O)=NO1)N1CCc2ccccc2C1 (stereo not given),14.7%,16.4%,36.5%,·,?,-4.3%
Cn1cccc1Cc1nnc(SCC(=O)NC2CCCC2)n1-c1ccc(F)cc1,70.8µM*,-1.6%,36.9%,·,-7.1%,-29.6%
Cc1cc(C)cc(-n2cc[nH]c2=S)c1,0.794µM*,14.1%,-4.0%,?,-25.7%,7.94µM*
O=C(NCCCl)C1Cc2c(ccc3ccccc23)O1 (stereo not given),39.8µM*,-7.7%,35.6%,0.6%,-27.8%,-6.0%
CCCc1cc(=O)n2[nH]c(-c3cc(OC)c(OC)c(OC)c3)nc2n1,44.7µM*,6.5%,52.1%,-1.5%,7.8%,7.0%
Cc1cc(C(=O)N/N=C/c2ccc(N(C)C)o2)cs1,?,-10.9%,3.3%,·,-25.6%,-18.8%
N#CCCn1cc(C(CC(=O)c2ccc(Br)cc2)C(=O)O)c2ccccc21 (stereo not given),?,17.4%,27.2%,-0.1%,?,-32.4%
COc1ccccc1C(=O)NCCC(=O)N(C)CC(=O)Nc1ccc(N2CCOCC2)cc1,44.7µM*,26.1%,37.8%,4.9%,10.2%,-5.5%
COCCc1nn2c(=O)cc(COC(=O)C(c3ccccc3)c3ccccc3)nc2s1,26.3%[59 µM],-1.2%,56.5%,·,-3.0%,-4.7%
Cc1ccc(C(=O)C[n+]2cc(Br)cc(Br)c2)cc1[N+](=O)[O-],50.1µM*,1.6%,3.2%,-10.6%,?,?
CCOc1ccc(N/C(C)=C\C(=O)c2ccc3c(c2)OCCO3)cc1,·,-3.1%,-21.5%,-5.4%,25.1µM*,?
Cc1ccc(C(CNS(=O)(=O)c2ccc(F)cc2)N2CCN(C)CC2)cc1 (stereo not given),-24.3%,-1.5%,19.5%,-9.4%,7.9%,3.4%
Cc1ccc(C(=O)C[n+]2ccccc2)cc1,14.1µM*,3.1%,19.7%,·,2.6%,-7.0%
CCC(C)c1ccccc1OCC(=O)Nc1ccc(S(=O)(=O)Nc2cc(C)on2)cc1 (stereo not given),2.8%[59 µM],18.6%,32.9%,·,4.1%[57.1 µM],-12.0%
Cc1cc2c(ncn2Cc2ccccc2)c(N)c1C,?,-22.7%,-25.7%,-12.8%,70.8µM*,?
COc1cccc(N2CCN(C(=O)c3cnn(-c4ccc(C)cc4C)c3C3CCN(C(=O)OC(C)(C)C)CC3)CC2)c1,?,-10.2%,2.1%,·,-23.9%[57.1 µM],?
O=C(N/N=C\c1ccc(F)cc1)c1csnn1,1.58µM*,-2.9%,21.6%,-0.7%,-15.4%,-18.6%
COc1ccc2nc(C)cc(N/N=C/c3cccc(OC)c3O)c2c1,44.7µM*,13.7%,?,-13.6%,44.7µM*,50.1µM*
CCC(=O)N1CCc2cc(S(=O)(=O)NC(Cc3ccccc3)C(=O)Nc3ccc(C)cc3)ccc21 (stereo not given),-3.4%[59 µM],-0.8%,51.6%,·,·,-8.0%
CN(C)c1ncc2nc(-c3cccs3)c(=O)n(C)c2n1,11.2%[0.501 µM],·,·,·,·,·
S=C(NCCCN1CCOCC1)NCCCN1CCOCC1,8.91µM*,11.7%,?,3.4%,6.7%,7.4%[57.1 µM]
Cc1ccc(Cn2c(CCNc3nc(-c4ccc(Cl)c([N+](=O)[O-])c4)cs3)nc3cc(C(=O)NCCCO)ccc32)cc1,·,7.7%,2.1%,·,·,35.5µM*
O=C(Nc1nc2ccccc2c(=O)s1)c1ccc(F)cc1Cl,70.8µM*,0.8%,16.7%,·,6.2%,-13.4%
SMILES,G9a block,GLS inhibitor,HP1b binding inh,L3MBTL1 inh,BAZ2B block,JMJD2A Tudor
COc1ccc(CN2CCN(Cc3ccccc3F)CC2)c(OC)c1,50.1µM*,-2.2%,?,·,20µM*,1.26µM*
O=C1CC(c2ccc3c(c2)OCO3)c2ccc(O)cc2O1 (stereo not given),25.7%,·,·,·,·,·
CCCc1nnc(NS(=O)(=O)c2ccc(OC)cc2)s1,44.7µM*,6.2%,14.8%,4.3%,-21.6%,-8.6%
CC1CCN(S(=O)(=O)c2ccc3c(c2)c(=O)c(C(=O)NCc2ccco2)cn3C)CC1,79.4µM*,11.2%,5.4%,-16.5%,-13.1%,-21.9%
CN(C(=O)CSc1nc2ccc(NC(=O)c3ccc(F)cc3)cc2s1)c1ccccc1,11.7%[59 µM],0.2%,14.2%,·,-26.0%,-25.2%
Cc1cccc(C)c1NC(=O)c1oc2c(c1C)-c1nn(Cc3ccccc3)cc1CC2,-7.1%[59 µM],-8.1%,2.2%,·,-10.7%,-7.6%
Cc1cc(O)ccc1NS(=O)(=O)c1ccc2c3c(cccc13)C(=O)N2,-22.4%,50.5%,8.8%,·,-26.8%,-17.2%
O=C1c2ccccc2NC(c2cccs2)N1O (stereo not given),31.6µM*,13.7%,46.4%,-4.0%,-2.7%,?
CC1Sc2ccc(C(=O)O)cc2NC1=O (stereo not given),-42.0%,11.9%,27.3%,·,-7.5%,-8.7%[57.1 µM]
CCOC(=O)C1=C(C)N=c2s/c(=C\c3ccc(O)c([N+](=O)[O-])c3)c(=O)n2C1c1ccccc1OC (stereo not given),14.1µM*,?,?,-9.1%,8.91µM*,10µM*
CN(CC(=O)Nc1ccc(SC(F)F)cc1)C1CCCCC1,79.4µM*,7.6%,46.8%,·,-0.9%,1.4%
COc1ccc(C=C2C(=O)c3ccccc3C2=O)cc1O,12.6µM*,2.7%,?,·,10µM*,?
COc1ccc(CCNC(=O)c2ccc3c(c2)CCN3S(=O)(=O)c2ccc(C)cc2)cc1,-30.5%[59 µM],-1.8%,18.0%,·,-4.5%,-14.5%
Cc1cc(C)cc(OCC(=O)Nc2ccc(N3CCCC3)cc2)c1,-11.0%[59 µM],0.5%,-36.0%,-14.1%,-29.7%,?
COc1ccc(Cn2c(=O)[nH]c3cc(C(=O)NCCCN4CCCC4=O)ccc3c2=O)cc1,8.4%[2.33 µM],-3.7%,42.6%,2.9%,?,5.1%
COc1ccc(N(C(=O)c2ccccc2)S(=O)(=O)c2ccc3c(c2)n(C)c(=O)n3C)cc1,0.2%[59 µM],-3.1%,7.2%,·,-35.9%,-25.8%
COc1ccc(-c2noc(-c3ccc(Br)o3)n2)cc1OC,10.8%[12.7 µM],-0.5%,33.7%,8.8%[11.4 µM],-4.0%,-6.0%
CCOC(=O)c1c(NC(=O)/C=C/c2ccccc2)sc2c1CCCC2,5.1%[59 µM],10.3%,48.8%,·,1.8%,11.1%
COc1ccc(N2CCN(CCCNC(=O)Cn3c(-c4cccs4)cc4ccccc43)CC2)cc1,10µM*,19.5%,-30.6%,·,?,17.8µM*
